# PubChem BioAssay (EPA / NIEHS)
# Results filed as inconclusive are left out. The source made the active and inactive calls. The calls were made as follows: active = hit-call score of the fitted dose curve at least 0.9, where 1 is the maximum; inconclusive = response in the unintended direction; inactive = score below 0.9.
# Test: Tanguay_ZF_120hpf_SNOU_legacy: (Legacy) Oregon State University Tanguay Lab 120 Hour Post-fertilization zebrafish Assay for Snout Malformation (AID 2283637)
# In short: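 Binary snout-malformation call at 120 hpf in wild-type 5D embryos, chorion removed by pronase, under static exposure from 6 hpf at 28C (0.64% DMSO). Embryos dying by 24 or 120 hpf excluded.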
SMILES,AC50,outcome
CC(C1CC1)C(O)(Cn1cncn1)c1ccc(Cl)cc1 (stereo unspecified),9.24 µM (active),–
CCNc1nc(Cl)nc(NC(C)(C)C#N)n1,–,inactive
CCCCOC(=O)[C@@H](C)Oc1ccc(Oc2ccc(C#N)cc2F)cc1,–,inactive
COP(=O)(NC(C)=O)SC (stereo unspecified),–,inactive
CCOP(=S)(OCC)Oc1ccc([N+](=O)[O-])cc1,–,inactive
CCc1cccc(CC)c1N(COC)C(=O)CCl,–,inactive
CNc1cnn(-c2cccc(C(F)(F)F)c2)c(=O)c1Cl,–,inactive
CCOP(=S)(Oc1cnc(C(C)(C)C)nc1)OC(C)C (stereo unspecified),–,inactive
CSc1nc(NC(C)C)nc(NC(C)C)n1,–,inactive
CN1COCN(Cc2cnc(Cl)s2)C1=N[N+](=O)[O-],–,inactive
O=C(O)c1cc(Oc2ccc(C(F)(F)F)cc2Cl)ccc1[N+](=O)[O-],–,inactive
C=C(C)[C@H]1Cc2c(ccc3c2O[C@@H]2COc4cc(OC)c(OC)cc4[C@@H]2C3=O)O1,–,inactive
CNC(=O)Oc1cccc2c1OC(C)(C)O2,–,inactive
CCCOc1nn(C(=O)NS(=O)(=O)c2ccccc2C(=O)OC)c(=O)n1C,–,inactive

# Test: Tanguay_ZF_120hpf_JAW_legacy: (Legacy) Oregon State University Tanguay Lab 120 Hour Post-fertilization zebrafish Assay for Jaw Malformation (AID 2283638);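 as to AC50: active means more embryos with jaw malformation than DMSO controls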
# In short: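 Binary jaw-malformation calls at 120 hpf by brightfield imaging; DMSO (0.64% v/v) = baseline. Embryos: 5D wild-type, pronase-dechorionated, one per well from 6 hpf, static exposure, 28C, sealed, dark.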
SMILES,outcome,AC50
CCCOCC(=Nc1ccc(Cl)cc1C(F)(F)F)n1ccnc1,inactive,–
CCOC(=O)COc1cc(-c2nn(C)c(OC(F)F)c2Cl)c(F)cc1Cl,inactive,–
CCC(=NOC/C=C/Cl)C1=C(O)CC(C2CCOCC2)CC1=O (stereo unspecified),inactive,–
Cc1ccn2nc(S(=O)(=O)Nc3c(F)cccc3F)nc2n1,inactive,–
COc1ccc(C(=CC(=O)N2CCOCC2)c2ccc(Cl)cc2)cc1OC,–,43.7 µM (active)
CNC(=O)ON=C(C)SC,–,39.5 µM (active)
CCc1cnc(C2=NC(C)(C(C)C)C(=O)N2)c(C(=O)O)c1 (stereo unspecified),inactive,–
Cc1nn(-c2cc(NS(C)(=O)=O)c(Cl)cc2Cl)c(=O)n1C(F)F,inactive,–
CCCCOC(=O)[C@@H](C)Oc1ccc(Oc2ccc(C#N)cc2F)cc1,inactive,–
COP(=O)(NC(C)=O)SC (stereo unspecified),inactive,–
CCc1cccc(CC)c1N(COC)C(=O)CCl,inactive,–
CN1COCN(Cc2cnc(Cl)s2)C1=N[N+](=O)[O-],inactive,–
O=C(O)c1cc(Oc2ccc(C(F)(F)F)cc2Cl)ccc1[N+](=O)[O-],inactive,–
C=C(C)[C@H]1Cc2c(ccc3c2O[C@@H]2COc4cc(OC)c(OC)cc4[C@@H]2C3=O)O1,inactive,–
CCCOc1nn(C(=O)NS(=O)(=O)c2ccccc2C(=O)OC)c(=O)n1C,inactive,–

# Test: Tanguay_ZF_120hpf_OTIC_legacy: (Legacy) Oregon State University Tanguay Lab 120 Hour Post-fertilization zebrafish Assay for Otic Vesicle Malformation (AID 2283639)
# In short: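 Binary scoring of otic vesicle defects at 120 hpf in zebrafish (Tropical 5D) held under static exposure at 28C, sealed and shaded, with final DMSO 0.64%. Embryos dying by 24 or 120 hpf excluded; fitted positively against DMSO.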
SMILES,outcome,AC50
C[N+]1(C)CCCCC1,inactive,–
O=[N+]([O-])c1cc(C(F)(F)F)c(Cl)c([N+](=O)[O-])c1Nc1ncc(C(F)(F)F)cc1Cl,inactive,–
CCCOCC(=Nc1ccc(Cl)cc1C(F)(F)F)n1ccnc1,inactive,–
CCOC(=O)COc1cc(-c2nn(C)c(OC(F)F)c2Cl)c(F)cc1Cl,inactive,–
CCOP(=O)(SC(C)CC)N1CCSC1=O (stereo unspecified),inactive,–
CC(COc1ccc(Oc2ccccc2)cc1)Oc1ccccn1 (stereo unspecified),inactive,–
CN(C)[C@@H]1C(=O)C(C(N)=O)=C(O)[C@@]2(O)C(=O)C3=C(O)c4c(O)cccc4[C@@](C)(O)[C@H]3[C@H](O)[C@@H]12,inactive,–
COc1cccc(C(=O)NN(C(=O)c2cc(C)cc(C)c2)C(C)(C)C)c1C,inactive,–
CCC(=NOC/C=C/Cl)C1=C(O)CC(C2CCOCC2)CC1=O (stereo unspecified),inactive,–
CCOP(=S)(OCC)OC(Cl)C(Cl)(Cl)Cl (stereo unspecified),inactive,–
CC1=NNC(=O)N(/N=C/c2cccnc2)C1,inactive,–
Cc1ccn2nc(S(=O)(=O)Nc3c(F)cccc3F)nc2n1,inactive,–
Nc1c(Cl)cc([N+](=O)[O-])cc1Cl,–,36.4 µM (active)
CCCSP(=O)(OCC)Oc1ccc(Br)cc1Cl (stereo unspecified),inactive,–
CCOP(=O)(OCC)Oc1cc(C)nc(C(C)C)n1,inactive,–
COc1ccc(C(=CC(=O)N2CCOCC2)c2ccc(Cl)cc2)cc1OC,–,42.6 µM (active)

SMILES,outcome,AC50
CNC(=O)ON=C(C)SC,inactive,–
CCCSP(=O)(OCC)SCCC,inactive,–
COP(=O)(OC)OC(Br)C(Cl)(Cl)Br (stereo unspecified),inactive,–
CCc1cnc(C2=NC(C)(C(C)C)C(=O)N2)c(C(=O)O)c1 (stereo unspecified),inactive,–
Cc1nn(-c2cc(NS(C)(=O)=O)c(Cl)cc2Cl)c(=O)n1C(F)F,inactive,–
C#CC(C)(C)NC(=O)c1cc(Cl)cc(Cl)c1,inactive,–
COP(=O)(NC(C)=O)SC (stereo unspecified),inactive,–
CCOP(=S)(OCC)Oc1ccc([N+](=O)[O-])cc1,inactive,–
CCc1cccc(CC)c1N(COC)C(=O)CCl,inactive,–
CCOP(=S)(Oc1cnc(C(C)(C)C)nc1)OC(C)C (stereo unspecified),inactive,–
CSc1nc(NC(C)C)nc(NC(C)C)n1,inactive,–
CN1COCN(Cc2cnc(Cl)s2)C1=N[N+](=O)[O-],inactive,–
O=C(O)c1cc(Oc2ccc(C(F)(F)F)cc2Cl)ccc1[N+](=O)[O-],inactive,–
C=C(C)[C@H]1Cc2c(ccc3c2O[C@@H]2COc4cc(OC)c(OC)cc4[C@@H]2C3=O)O1,inactive,–
CNC(=O)Oc1cccc2c1OC(C)(C)O2,inactive,–
CCCOc1nn(C(=O)NS(=O)(=O)c2ccccc2C(=O)OC)c(=O)n1C,inactive,–
